Assay results from the supplement of paper PMC10849652.
About 7,900 targets were measured; listed, in parts, are those with a hit and a random draw of the rest. About 0.6% of all pairs of compound and target were hits. Values without a mark were called inactive.

Columns and labels:
Experiment in all cases: log2 fold change, soluble protein after heating vs DMSO (PISA); higher = thermal stabilisation; K562 cells, 10 uM, 30 min; active = over 0.2 and 3.5 SD of the protein, either way, in both replicates (recomputed)
[1] = compound: NC(=O)Nc1cc(-c2cccc(F)c2)sc1C(=O)N[C@H]1CCCNC1
Outline: (§1)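 K562 cells at 2×10^6 cells/mL were given 10 μM compound for 30 min. Aliquots then went through 3 min of heating across 48°C-58°C, were pooled, and were extracted in PBS with 0.5% NP-40 at 4°C, and the supernatant after 21,000xg for 90 min was quantified by TMTpro 16plex LC-MS/MS with channel sums equalised. Thermal stability relative to control samples, from duplicates, is given as log2 fold change.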

[2] = compound: NC(=O)c1cnc(N[C@@H]2CCCC[C@@H]2N)nc1Nc1cccc(-n2nccn2)c1
Outline: as §1

[3] = compound: NC1(c2ccc(-c3nc4ccn5c(=O)[nH]nc5c4cc3-c3ccccc3)cc2)CCC1
Outline: as §1

[4] = compound: NCC(=O)Nc1ccc(-n2nc(C(F)(F)F)cc2-c2ccc3c(ccc4ccccc43)c2)cc1
Outline: as §1

entinostat = compound: Nc1ccccc1NC(=O)c1ccc(CNC(=O)OCc2cccnc2)cc1 [entinostat]
Outline: as §1

vorinostat = compound: O=C(CCCCCCC(=O)Nc1ccccc1)NO [vorinostat]
Outline: as §1

citarinostat = compound: O=C(CCCCCCNC(=O)c1cnc(N(c2ccccc2)c2ccccc2Cl)nc1)NO [citarinostat]
Outline: as §1

silmitasertib = compound: O=C(O)c1ccc2c(c1)nc(Nc1cccc(Cl)c1)c1ccncc12 [silmitasertib]
Outline: as §1

[5] = compound: O=C1NC(=O)C(c2cnc3ccccn23)=C1c1cn2c3c(cc(F)cc13)CN(C(=O)N1CCCCC1)CC2
Outline: as §1

[6] = compound: c1cc(OCCN2CCCCC2)cc(-c2n[nH]c3ccc(-c4nnc[nH]4)cc23)c1
Outline: as §1

entospletinib = compound: c1cn2cc(-c3ccc4cn[nH]c4c3)nc(Nc3ccc(N4CCOCC4)cc3)c2n1 [entospletinib]
Outline: as §1

Sequence of UniProt O43815 (O43815 whole entry, looked up): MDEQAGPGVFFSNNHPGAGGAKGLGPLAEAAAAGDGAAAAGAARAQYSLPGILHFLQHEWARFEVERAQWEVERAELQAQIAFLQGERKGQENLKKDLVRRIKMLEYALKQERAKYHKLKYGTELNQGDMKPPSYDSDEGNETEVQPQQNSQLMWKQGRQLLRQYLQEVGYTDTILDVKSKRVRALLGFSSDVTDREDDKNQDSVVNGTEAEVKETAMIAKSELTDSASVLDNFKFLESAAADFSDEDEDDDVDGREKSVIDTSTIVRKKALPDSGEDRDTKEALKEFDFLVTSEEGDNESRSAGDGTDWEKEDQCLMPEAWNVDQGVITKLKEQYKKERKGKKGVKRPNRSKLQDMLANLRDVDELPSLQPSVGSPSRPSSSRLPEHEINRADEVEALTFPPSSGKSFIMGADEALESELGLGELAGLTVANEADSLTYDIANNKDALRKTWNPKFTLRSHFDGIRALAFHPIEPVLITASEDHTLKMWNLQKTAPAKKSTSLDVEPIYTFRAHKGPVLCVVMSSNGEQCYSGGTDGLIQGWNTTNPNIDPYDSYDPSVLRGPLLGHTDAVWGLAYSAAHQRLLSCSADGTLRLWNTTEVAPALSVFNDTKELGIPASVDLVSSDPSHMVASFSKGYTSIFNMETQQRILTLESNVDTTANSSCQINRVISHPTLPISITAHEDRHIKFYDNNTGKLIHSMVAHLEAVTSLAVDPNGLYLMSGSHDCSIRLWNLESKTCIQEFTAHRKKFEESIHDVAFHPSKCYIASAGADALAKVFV
Sequence of UniProt Q9P289 (Q9P289 whole entry, looked up): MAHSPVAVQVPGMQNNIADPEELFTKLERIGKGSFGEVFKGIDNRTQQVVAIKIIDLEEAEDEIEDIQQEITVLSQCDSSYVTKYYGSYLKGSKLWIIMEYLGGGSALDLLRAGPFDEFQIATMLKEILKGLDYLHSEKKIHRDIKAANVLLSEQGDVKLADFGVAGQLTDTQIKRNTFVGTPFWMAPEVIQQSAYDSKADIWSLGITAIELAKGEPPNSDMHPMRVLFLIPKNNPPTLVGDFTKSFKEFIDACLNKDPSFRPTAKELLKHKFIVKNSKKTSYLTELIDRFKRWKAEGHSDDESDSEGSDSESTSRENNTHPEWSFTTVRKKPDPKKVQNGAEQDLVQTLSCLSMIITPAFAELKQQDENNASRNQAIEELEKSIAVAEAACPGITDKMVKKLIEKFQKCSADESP
Sequence of UniProt Q9UMY4 (Q9UMY4 whole entry, looked up): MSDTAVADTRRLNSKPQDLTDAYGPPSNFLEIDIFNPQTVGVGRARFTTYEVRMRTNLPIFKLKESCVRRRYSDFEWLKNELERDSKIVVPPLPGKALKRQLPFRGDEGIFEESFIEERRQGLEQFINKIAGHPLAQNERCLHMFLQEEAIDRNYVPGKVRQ
Sequence of UniProt Q9UKI8 (Q9UKI8 whole entry, looked up): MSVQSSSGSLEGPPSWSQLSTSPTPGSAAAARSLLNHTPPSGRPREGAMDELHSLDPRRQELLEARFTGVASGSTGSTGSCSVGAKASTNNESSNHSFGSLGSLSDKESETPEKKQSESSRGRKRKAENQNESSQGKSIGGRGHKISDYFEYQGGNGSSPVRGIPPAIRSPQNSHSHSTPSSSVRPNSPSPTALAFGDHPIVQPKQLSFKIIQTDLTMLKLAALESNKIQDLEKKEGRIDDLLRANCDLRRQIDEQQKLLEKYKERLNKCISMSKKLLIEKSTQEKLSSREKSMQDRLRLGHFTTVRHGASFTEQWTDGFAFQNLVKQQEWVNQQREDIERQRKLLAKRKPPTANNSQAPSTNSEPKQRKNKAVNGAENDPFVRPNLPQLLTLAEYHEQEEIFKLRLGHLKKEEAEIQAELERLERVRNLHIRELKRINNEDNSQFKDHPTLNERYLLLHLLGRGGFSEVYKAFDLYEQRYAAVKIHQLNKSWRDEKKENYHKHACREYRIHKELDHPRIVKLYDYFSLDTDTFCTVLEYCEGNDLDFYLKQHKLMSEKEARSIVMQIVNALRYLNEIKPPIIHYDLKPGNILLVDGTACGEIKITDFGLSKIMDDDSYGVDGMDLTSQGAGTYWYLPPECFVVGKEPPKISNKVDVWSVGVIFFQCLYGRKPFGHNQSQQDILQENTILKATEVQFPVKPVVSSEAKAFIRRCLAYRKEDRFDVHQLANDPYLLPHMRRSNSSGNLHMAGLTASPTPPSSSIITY
Sequence of UniProt Q9Y5X3 (Q9Y5X3 whole entry, looked up): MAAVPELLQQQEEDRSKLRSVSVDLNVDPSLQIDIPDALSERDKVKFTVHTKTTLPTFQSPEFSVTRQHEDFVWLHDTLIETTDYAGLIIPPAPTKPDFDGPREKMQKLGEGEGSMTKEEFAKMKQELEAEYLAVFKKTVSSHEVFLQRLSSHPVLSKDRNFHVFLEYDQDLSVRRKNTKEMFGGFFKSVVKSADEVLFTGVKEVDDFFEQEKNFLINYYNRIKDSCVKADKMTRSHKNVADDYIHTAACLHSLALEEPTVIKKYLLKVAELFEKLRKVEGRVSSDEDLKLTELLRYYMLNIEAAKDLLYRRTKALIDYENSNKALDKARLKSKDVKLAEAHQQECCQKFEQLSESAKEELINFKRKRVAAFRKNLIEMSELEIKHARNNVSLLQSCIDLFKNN
Sequence of UniProt Q15208 (Q15208 whole entry, looked up): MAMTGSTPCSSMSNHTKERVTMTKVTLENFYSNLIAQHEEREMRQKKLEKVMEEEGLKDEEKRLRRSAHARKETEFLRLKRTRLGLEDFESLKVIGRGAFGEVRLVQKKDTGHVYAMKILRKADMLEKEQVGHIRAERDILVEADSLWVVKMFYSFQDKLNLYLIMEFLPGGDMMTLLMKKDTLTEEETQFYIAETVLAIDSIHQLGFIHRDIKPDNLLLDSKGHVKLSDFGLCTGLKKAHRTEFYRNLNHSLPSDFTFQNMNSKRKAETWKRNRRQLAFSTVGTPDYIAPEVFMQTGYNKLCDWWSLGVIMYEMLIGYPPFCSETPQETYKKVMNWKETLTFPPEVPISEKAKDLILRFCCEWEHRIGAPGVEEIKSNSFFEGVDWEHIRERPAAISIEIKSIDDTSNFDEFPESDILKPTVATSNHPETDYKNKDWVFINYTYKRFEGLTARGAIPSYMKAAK
Sequence of UniProt Q13395 (Q13395 whole entry, looked up): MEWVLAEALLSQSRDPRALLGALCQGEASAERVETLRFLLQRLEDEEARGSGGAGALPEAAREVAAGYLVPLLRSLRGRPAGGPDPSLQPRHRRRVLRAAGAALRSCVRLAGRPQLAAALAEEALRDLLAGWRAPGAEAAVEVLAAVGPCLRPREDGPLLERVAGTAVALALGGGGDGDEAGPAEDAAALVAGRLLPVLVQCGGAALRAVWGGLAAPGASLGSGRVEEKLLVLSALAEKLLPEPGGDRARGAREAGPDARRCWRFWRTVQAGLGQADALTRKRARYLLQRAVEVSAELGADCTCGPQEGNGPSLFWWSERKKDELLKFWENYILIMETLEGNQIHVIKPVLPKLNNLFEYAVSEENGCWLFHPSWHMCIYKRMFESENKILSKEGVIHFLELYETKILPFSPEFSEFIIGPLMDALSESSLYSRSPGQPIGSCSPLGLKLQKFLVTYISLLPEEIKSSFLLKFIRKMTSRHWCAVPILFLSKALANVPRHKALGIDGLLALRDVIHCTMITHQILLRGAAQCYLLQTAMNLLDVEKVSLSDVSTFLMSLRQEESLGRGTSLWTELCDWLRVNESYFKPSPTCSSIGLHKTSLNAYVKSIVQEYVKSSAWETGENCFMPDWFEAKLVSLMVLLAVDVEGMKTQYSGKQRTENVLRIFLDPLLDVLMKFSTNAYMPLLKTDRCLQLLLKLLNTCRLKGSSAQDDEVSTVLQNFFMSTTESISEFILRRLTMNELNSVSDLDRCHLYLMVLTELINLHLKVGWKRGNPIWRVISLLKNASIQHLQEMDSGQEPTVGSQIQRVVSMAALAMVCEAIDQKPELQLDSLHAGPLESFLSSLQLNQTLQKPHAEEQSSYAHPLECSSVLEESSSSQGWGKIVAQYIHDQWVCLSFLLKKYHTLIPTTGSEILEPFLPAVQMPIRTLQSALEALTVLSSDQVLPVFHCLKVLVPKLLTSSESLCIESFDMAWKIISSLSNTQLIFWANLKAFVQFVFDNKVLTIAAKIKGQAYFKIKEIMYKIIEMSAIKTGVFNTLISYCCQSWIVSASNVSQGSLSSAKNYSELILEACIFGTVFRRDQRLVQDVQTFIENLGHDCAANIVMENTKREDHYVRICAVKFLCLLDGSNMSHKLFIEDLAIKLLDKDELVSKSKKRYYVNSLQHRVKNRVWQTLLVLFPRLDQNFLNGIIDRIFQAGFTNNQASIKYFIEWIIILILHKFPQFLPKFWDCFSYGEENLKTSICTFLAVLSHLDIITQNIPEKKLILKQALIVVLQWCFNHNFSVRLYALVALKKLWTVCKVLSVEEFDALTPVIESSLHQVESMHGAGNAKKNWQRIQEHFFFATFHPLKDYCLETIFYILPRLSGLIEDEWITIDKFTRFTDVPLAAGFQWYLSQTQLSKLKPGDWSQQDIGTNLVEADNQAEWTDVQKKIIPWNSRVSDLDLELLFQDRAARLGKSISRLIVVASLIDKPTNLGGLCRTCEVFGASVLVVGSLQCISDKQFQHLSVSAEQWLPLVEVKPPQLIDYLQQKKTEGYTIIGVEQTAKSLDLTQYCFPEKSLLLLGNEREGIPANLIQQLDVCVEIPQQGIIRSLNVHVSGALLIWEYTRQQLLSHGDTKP
Sequence of UniProt Q96DW6 (Q96DW6 whole entry, looked up): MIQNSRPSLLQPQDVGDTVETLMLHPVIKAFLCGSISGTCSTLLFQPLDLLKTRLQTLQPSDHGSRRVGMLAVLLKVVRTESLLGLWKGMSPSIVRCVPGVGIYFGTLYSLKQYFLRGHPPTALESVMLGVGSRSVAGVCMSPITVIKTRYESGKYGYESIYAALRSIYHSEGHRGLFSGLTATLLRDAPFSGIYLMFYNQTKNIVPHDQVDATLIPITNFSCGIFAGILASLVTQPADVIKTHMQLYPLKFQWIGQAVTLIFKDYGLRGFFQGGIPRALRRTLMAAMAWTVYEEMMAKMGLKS
Sequence of UniProt Q9Y5J6 (Q9Y5J6 whole entry, looked up): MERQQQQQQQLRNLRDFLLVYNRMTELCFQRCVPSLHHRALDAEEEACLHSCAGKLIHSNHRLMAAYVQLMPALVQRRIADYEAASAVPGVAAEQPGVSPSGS

Target	log2 fold change [1]	log2 fold change [2]	log2 fold change [3]	log2 fold change [4]	log2 fold change (entinostat)	log2 fold change (vorinostat)	log2 fold change (citarinostat)	log2 fold change (silmitasertib)	log2 fold change [5]	log2 fold change [6]	log2 fold change (entospletinib)
SRSF9 (UniProt Q13242)	0.079	0.17	0.398	0.171	-0.072	0.029	-0.114	0.195	0.245	-0.237	0.094
SLC30A7 (UniProt Q8NEW0)	-0.035	0.013	-0.276	-0.178	0.024	-0.024	-0.028	0.039	0.025	-0.032	-0.201
TLK2 isoform 2 (UniProt Q86UE8)	-0.059	0.049	-0.042	-0.037	0.036	0.1	0.016	0.034	-0.026	-0.052	0.03
TANK (UniProt Q92844)	0.076	0.041	-0.035	0.023	-0.001	-0.084	-0.022	0.064	0.028	0.01	-0.076
STK38 (UniProt Q15208)	-0.072	-0.077	-0.11	-0.062	0.129	0.016	0.097	0.061	0.004	-0.086	-0.033
TBC1D9B (UniProt Q66K14)	-0.194	-0.095	-0.07	-0.012	-0.085	-0.034	0.173	0.021	-0.176	-0.13	0.138
SNX5 (UniProt Q9Y5X3)	-0.022	-0.275	-0.332 (active)	-0.037	0.078	0.108	0.09	-0.061	-0.006	-0.11	-0.002
SNUPN (UniProt O95149)	-0.031	-0.06	-0.095	-0.063	0.06	0.027	-0.082	0.027	-0.077	0.071	0.064
TBC1D23 (UniProt Q9NUY8)	0.015	-0.135	-0.33 (active)	-0.009	0.06	0.115	0.045	0.02	-0.073	-0.047	-0.045
STARD9 (UniProt Q9P2P6)	-0.179	-0.029	0.058	0.073	0.007	0	-0.026	0.025	-0.048	0.028	-0.059
SSB (UniProt P05455)	-0.018	-0.181	-0.01	-0.091	0.039	0.085	0.02	-0.035	-0.089	-0.085	-0.051
STRN (UniProt O43815)	-0.055	0.019	-0.037	0.019	-0.008	0.024	0.028	0	-0.051	-0.031	0.03
STAT6 (UniProt P42226)	-0.07	-0.065	-0.041	-0.268	0.044	0.108	0.061	0.041	-0.047	0.03	-0.052
SNW1 (UniProt Q13573)	0.034	0.019	0.017	0.02	-0.056	-0.044	-0.019	0.062	0.05	-0.05	0.087
STAT5A (UniProt P42229)	-0.115	-0.112	-0.112	-0.115	0.112	0.061	0.194	0.037	-0.029	0.061	-0.087
SPG11 (UniProt Q96JI7)	-0.395	-0.138	0.145	-0.293	-0.25	-0.638	-0.233	0.01	0.041	-0.219	0.185
TARBP1 (UniProt Q13395)	-0.033	0.048	-0.027	0.014	-0.044	0.003	0.079	0.034	0.053	0	0.043
SMAP2 (UniProt Q8WU79)	-0.013	0.024	-0.043	-0.069	-0.01	0.002	0.056	0.06	-0.122	-0.028	0.019
SPECC1 (UniProt Q5M775)	-0.126	-0.053	-0.124	-0.132	-0.007	0	-0.213	0.08	-0.06	-0.091	0.085
TLK1 (UniProt Q9UKI8)	-0.062	-0.074	-0.063	-0.034	0.042	0.027	0.049	-0.002	0.002	-0.074	0.001
TIMM10 (UniProt P62072)	-0.004	0.042	-0.027	-0.077	0.058	-0.048	-0.012	0.009	-0.04	-0.043	0.009
SLC4A2 (UniProt P04920)	-0.048	-0.055	-0.204 (active)	-0.123	0.028	0.023	-0.072	0.019	0.016	-0.084	0.028
SRPRB (UniProt Q9Y5M8)	0.048	0.028	-0.056	-0.038	0.045	0.029	0.029	-0.007	-0.014	0.045	-0.052
SP100 isoform 4 (UniProt P23497)	0.03	-0.007	-0.025	-0.039	0.007	-0.046	-0.011	0.059	-0.051	0.02	0.045
TIMM21 (UniProt Q9BVV7)	-0.041	-0.055	-0.087	-0.047	-0.015	0.04	0.052	0.024	-0.016	-0.016	0.017
SSR4 (UniProt P51571)	0.032	-0.013	-0.011	0.023	-0.011	0	0.019	-0.029	0.004	-0.056	-0.021
TIMM44 (UniProt O43615)	-0.085	-0.141	-0.372 (active)	-0.023	0.084	0.04	0.066	-0.041	-0.027	-0.048	-0.036
TIMM13 (UniProt Q9Y5L4)	0.114	0.031	-0.027	0.012	0.01	0.031	0.117	-0.016	0.152	0.107	-0.086

Target	log2 fold change [1]	log2 fold change [2]	log2 fold change [3]	log2 fold change [4]	log2 fold change (entinostat)	log2 fold change (vorinostat)	log2 fold change (citarinostat)	log2 fold change (silmitasertib)	log2 fold change [5]	log2 fold change [6]	log2 fold change (entospletinib)
SLC25A38 (UniProt Q96DW6)	0.035	-0.068	-0.21	0.06	-0.049	-0.096	0.02	0.069	-0.022	-0.028	-0.02
SNX12 isoform 1 (UniProt Q9UMY4)	-0.022	-0.225 (active)	-0.22 (active)	0.019	0.046	0.035	0.102	0.06	-0.081	-0.066	-0.005
STK25 (UniProt O00506)	-0.029	-0.06	-0.136	-0.08	-0.016	0.042	-0.026	0.078	-0.064	-0.034	-0.104
TAMM41 isoform 3 (UniProt Q96BW9)	0.001	-0.052	-0.148	-0.059	0.022	0.023	0.013	-0.004	-0.125	-0.043	-0.039
THADA (UniProt Q6YHU6)	0.004	-0.085	-0.147	-0.082	0.014	-0.001	0.121	-0.061	-0.025	-0.013	0.004
TELO2 (UniProt Q9Y4R8)	-0.039	-0.1	-0.207	0.037	0.039	0.137	0.009	0.067	0.117	-0.075	0.044
SNRNP40 (UniProt Q96DI7)	0.017	-0.017	0.065	-0.011	-0.067	-0.018	-0.008	0.058	0.04	-0.121	-0.025
THRAP3 (UniProt Q9Y2W1)	-0.02	-0.076	-0.153	-0.037	0.024	0.021	0.005	-0.169	-0.026	-0.257	0.09
ST6GAL1 (UniProt P15907)	-0.101	0.089	-0.079	-0.004	-0.106	-0.045	0.025	0.024	0.017	-0.064	0.098
SRXN1 (UniProt Q9BYN0)	-0.013	-0.364	-0.024	-0.021	-0.053	-0.24	-0.039	-0.059	-0.111	0.09	-0.079
SRSF2 (UniProt Q01130)	-0.056	0.04	0.139	-0.006	-0.067	-0.057	-0.04	-0.062	0.059	-0.081	0.071
STAT3 (UniProt P40763)	-0.001	-0.047	-0.2	-0.092	0.089	0.101	0.062	0.103	-0.036	-0.016	0.026
SMG1 (UniProt Q96Q15)	-0.073	-0.111	-0.101	-0.073	-0.097	-0.012	0.024	0.142	0.013	-0.187	-0.004
SORT1 (UniProt Q99523)	-0.005	-0.032	-0.687 (active)	0.038	-0.017	-0.002	0.073	0.006	0.004	-0.139	0.05
SSX2 (UniProt Q16385)	-0.049	-0.094	-0.02	-0.057	-0.054	-0.022	-0.025	0.011	-0.098	0.033	0.041
TFAM (UniProt Q00059)	-0.079	-0.006	0.085	0.011	-0.035	0.005	-0.151	0.011	0.06	-0.115	0.08
SUCLG1 (UniProt P53597)	-0.037	-0.077	-0.106	-0.059	0.012	0	0.043	-0.037	-0.073	-0.049	-0.041
TFB2M (UniProt Q9H5Q4)	-0.029	-0.066	-0.187	-0.066	0.054	0.027	0.01	0.046	-0.024	0.003	-0.011
STK26 (UniProt Q9P289)	0.07	-0.005	-0.111	-0.057	-0.063	0.034	0.092	0.069	-0.017	-0.007	-0.022
TIMM10B (UniProt Q9Y5J6)	0.021	0.257	-0.111	-0.007	0.016	-0.202	0.074	0.034	-0.04	0.022	0.045
SPAST (UniProt Q9UBP0)	0.027	-0.003	-0.12	-0.109	0.075	0.033	0.058	0.028	-0.035	-0.029	0
STIM1 (UniProt Q13586)	-0.032	-0.074	-0.075	-0.117	0.011	0.022	-0.013	0.007	-0.054	-0.04	0.003
SNRPB2 (UniProt P08579)	0.047	-0.012	0.03	0.038	-0.016	-0.027	0.023	0.051	0.046	-0.034	-0.026
SLC44A2 isoform 2 (UniProt Q8IWA5)	-0.086	0.168	0.128	0.05	-0.06	-0.006	0.091	-0.071	-0.075	-0.289	-0.085
SUN2 (UniProt Q9UH99)	0.002	0.011	-0.054	-0.03	0.054	0.018	0.019	0.007	0.097	-0.087	0
SMARCAD1 isoform 2 (UniProt Q9H4L7)	-0.109	-0.043	-0.187	-0.072	0.057	0.045	0.037	0.03	-0.187	0.088	-0.008
SPAG9 (UniProt O60271)	-0.042	-0.13	-0.123	-0.055	0.034	0.023	0.01	0.038	-0.014	-0.024	0.024
